# Experimental data reported in PubChem BioAssay AID1794835 (Parasite Biology Lab, Institute for Biomedicine and …, 2023).
# The campaign covered roughly 2,500 compounds. About 45 (2%) were called active. Rule as the data show it: active = inhibition mostly above about 45% (no sharp cut-off); inactive = mostly below about 37%. What follows is part of a selection rich in actives, with near analogues and random picks from the rest.
# Experiment: anti-Giardia activity of synthetic compounds – Compounds Australia Scaffold Library subset, 24/48 h, primary screen (AID 1794835);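 as to inhibition: 0% = parasite counts in DMSO vehicle wells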
# Conditions: Giardia lamblia BRIS/91/HEPU/1279 trophozoite counts, imaging, at 10 µM
# [1] = measured here: growth inhibition at 24 h, stronger effect = higher value
smiles,measurement,setting,value
N=C1C(=C2Nc3ccccc3S2)CC(=O)N1C1CC1,outcome,,inactive
same,inhibition,[1],2.5%
CCN(CC)CCCN1C(=O)C(O)=C(C(=O)c2cc3cccc(OC)c3o2)C1c1ccncc1 (stereo unspecified),inhibition,,inactive
CCOc1cc(C)ccc1NC(=O)N1CCC12CCC2,inhibition,,inactive
CCn1cc(CN2CCCN(C(=O)c3cc(C4CC4)on3)CC2)cn1,outcome,,inactive
same,inhibition,[1],1.1%
CN1C(=O)c2cc(NC(=O)c3ccc4c(c3)OCO4)ccc2N2CCN=C12,inhibition,stronger effect = higher value,31.6% (inactive)
same,inhibition,[1],11.7%
Cc1ccc(C(=O)Nc2ccc3c(c2)Oc2ccccc2C(=O)N3C)cc1,inhibition,stronger effect = higher value,96.8% (active)
same,inhibition,[1],90.3%
CCOc1ccc(C(=O)Nc2ccc3c(c2)N(C(C)C)C(=O)c2ccccc2O3)cc1,inhibition,stronger effect = higher value,33.8% (inactive)
same,inhibition,[1],18.7%
O=C(NCc1cccc(F)c1)C1CCCN(c2nc3ccccc3n3cccc23)C1 (stereo unspecified),outcome,,inactive
same,inhibition,[1],2.2%
CNC(=O)N1C[C@@H](CN(C)C)[C@@H](C2CCN(Cc3ccccn3)CC2)C1,inhibition,,inactive
CCCCNC(=O)Cn1c(=O)c2c(C)cc(C)nc2n(-c2ccccc2)c1=O,inhibition,stronger effect = higher value,4.4% (inactive)
Cc1ccc(-n2c(=O)c3c(cnn3C)n(CC(=O)Nc3ccccc3C)c2=O)cc1,inhibition,stronger effect = higher value,76.9% (active)
same,inhibition,[1],53.9%
Cc1ccccc1NC(=O)Cn1ccc2sccc2c1=O,inhibition,stronger effect = higher value,19.9% (inactive)
COC(=O)c1ccc(C(=O)N2CCc3sccc3C2)s1,inhibition,,inactive
CC(=O)c1ccc(C(=O)N2CC=C(c3ccccc3)CC2)s1,inhibition,,inactive
COc1cc(OC)c(C2=CCN(C(=O)c3ccc(C)s3)CC2)c(OC)c1,inhibition,stronger effect = higher value,59.3% (active)
same,inhibition,[1],23.1%
CC(=O)N1c2ccc(S(=O)(=O)N3CCOCC3)cc2CC1C(=O)NCCN1CCOCC1 (stereo unspecified),inhibition,,inactive
COc1ccc(NC(=O)c2cncc(NS(=O)(=O)c3ccc(C)cc3)c2)cc1,inhibition,,inactive
COc1cc(NS(=O)(=O)c2ccc(C)cc2)cc2sc(NC(=O)c3ccccc3)nc12,inhibition,stronger effect = higher value,50% (active)
same,inhibition,[1],23.6%
CCC(=O)Nc1nc2c(OC)cc(NS(=O)(=O)c3cc(Cl)ccc3OC)cc2s1,inhibition,,inactive
COc1ccc(-c2noc(C3CCOCC3)n2)c(OC)c1,inhibition,,inactive
Cc1ccc2nc(-c3ccc(C)c(NC(=O)c4cccnc4)c3)[nH]c2c1,inhibition,stronger effect = higher value,8.2% (inactive)
same,inhibition,[1],2.9%
Cc1cnn(CC(C)NCc2nc(-c3ccccn3)no2)c1 (stereo unspecified),inhibition,stronger effect = higher value,19.9% (inactive)
Cc1ccc(-c2cc(C(=O)NCc3cn(C)nc3C)c3ccccc3n2)cc1C,outcome,,inactive
same,inhibition,[1],3%
COc1cccc(-n2nnc3c(=O)n(CC(=O)N4CCCC4)cnc32)c1,inhibition,,inactive
CCOC(=O)c1ccc(S(=O)(=O)N2CCN(C3CCOC3=O)CC2)o1 (stereo unspecified),inhibition,,inactive
CCN1CCN(c2ccc(-c3nc(-c4cccc(F)c4)no3)cn2)CC1,inhibition,stronger effect = higher value,48.2% (inactive)
same,inhibition,[1],31.4%
O=S(=O)(c1cc(-c2nc(-c3cccc(F)c3)no2)cs1)N1CCCCC1,inhibition,,inactive
Cn1nccc1-c1cccc(-c2noc(-c3cccc(F)c3)n2)c1,inhibition,stronger effect = higher value,64.1% (active)
same,inhibition,[1],17.6%
O=c1[nH]c(CN2CCC(c3nc4ccccc4o3)CC2)nc2ccsc12,inhibition,,inactive
CC(C)c1ccc(NC(=O)c2ccc(F)c(S(=O)(=O)N3CCN(c4ccccc4)CC3)c2)cc1,inhibition,,inactive
CCOC(=O)c1cccc(Nc2ncccc2S(N)(=O)=O)c1,inhibition,stronger effect = higher value,35.4% (inactive)
same,inhibition,[1],14.6%
CC(C)c1ccc(Nc2ncccc2S(=O)(=O)N2CCCC2)cc1,inhibition,stronger effect = higher value,57.5% (active)
same,inhibition,[1],27%
CC(=O)Nc1nsc(N2CCCC(C(=O)NCc3ccccc3Cl)C2)n1 (stereo unspecified),inhibition,stronger effect = higher value,5.9% (inactive)
same,inhibition,[1],4.9%
Cc1ccc2nc(-c3ccccc3)c(CN3CCN(C4CCS(=O)(=O)C4)CC3)n2c1 (stereo unspecified),inhibition,,inactive
O=C(c1cn2ccccc2n1)N1CCN(C2CCS(=O)(=O)C2)CC1 (stereo unspecified),inhibition,,inactive
O=S1(=O)CCC(n2cc(-c3cnn(-c4ccccc4)c3)cn2)C1 (stereo unspecified),inhibition,stronger effect = higher value,66.2% (active)
same,inhibition,[1],45.5%
O=C(c1ccc(F)cc1)N1CCc2[nH]nc(C(=O)N3CCN(c4ccc(F)cc4)CC3)c2C1,inhibition,stronger effect = higher value,0.9% (inactive)
same,inhibition,[1],2.4%
O=C(c1ccc2c(=O)n3c(nc2c1)CCCC3)N1CC=C(c2ccccc2)CC1,inhibition,,inactive
COc1ccccc1-c1cc(C(=O)Nc2sc(Nc3ccccc3)nc2C(N)=O)[nH]n1,inhibition,stronger effect = higher value,11.1% (inactive)
same,inhibition,[1],11.2%
Cc1cccc(C)c1NC(=O)c1cc(-c2ccccc2)nc2c1cnn2Cc1cccnc1,inhibition,stronger effect = higher value,17.5% (inactive)
CN(C)CCCN1C(=O)C(=O)C(=C(O)c2cc(Cl)ccc2O)C1c1ccco1 (stereo unspecified),inhibition,stronger effect = higher value,14.6% (inactive)
Cn1cc(C(=O)c2ccccc2O)cc1-c1nc2ccccc2c(=O)[nH]1,inhibition,,inactive
CN(C)CCn1cc(C(=O)c2cc(Cl)ccc2O)cc1-c1nc2ccccc2c(=O)[nH]1,inhibition,stronger effect = higher value,85.8% (active)
same,inhibition,[1],45%
Cc1noc(-c2nn(C)c3c2CN(S(=O)(=O)Cc2cccc(F)c2)CC3)n1,inhibition,stronger effect = higher value,14.3% (inactive)
O=C(CCc1ccc(Cl)cc1Cl)N1CCCC(c2ncn[nH]2)C1 (stereo unspecified),inhibition,stronger effect = higher value,0.4% (inactive)
CCCNC1=C(C(=O)Nc2ccc(F)cc2)S(=O)(=O)c2ccccc21,inhibition,stronger effect = higher value,46.5% (inactive)
same,inhibition,[1],21.9%
NC(=O)C1=C(Nc2ccccc2)c2ccccc2S1(=O)=O,inhibition,stronger effect = higher value,48.5% (active)
same,inhibition,[1],12.8%
CN(C)c1nc(N(C)C)nc(N2CC(=O)N(c3ccc(Cl)c(Cl)c3)C2=N)n1,inhibition,stronger effect = higher value,16% (inactive)
same,inhibition,[1],9.5%
